Sampled rows, rich in hits. Any-hit rate of the full collection: about 2.8%.
LGR2 inh: inhibitors of bursicon-induced Drosophila LGR2 receptor cAMP signaling; inhibition, % at 9.99 µM; 380,000 tested, 0.35% active; HEK293 LGR2, CRE-luciferase, bursicon-stimulated, 4 h;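 active = drop in luminescence signal, shown as inhibition above about 50% in the replicate tests, limit read from the data, passing the limit was not always enough; inconclusive = probably only some replicates passing the limit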;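 note: agonist challenge used bursicon conditioned medium at about half maximal strength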
PAX8 inh HTS: lowers PAX8-driven luciferase in RMG-I cells. RMG-I TPO-luciferase reporter, SteadyGlo, 24 h. inhibition, % at 12.6 µM. 360,000 tested, 1.2% active. AID 652154;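 active = mean replicate inhibition at least 60% with every replicate also reaching 60%; inconclusive = only one of the two criteria is met; inactive = mean below 60% and not all replicates reaching 60%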;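 note: luciferase light reporting Pax8 driven TPO promoter activity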
EWS-Fli block: blocks EWS/Fli oncoprotein-driven transcription; A673 NR0B1-luciferase reporter, viability-normalised; inhibition, % at 12.6 µM; 350,000 tested, 0.67% active; AID 651661;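 active = mean inhibition of at least 50% after viability correction, with every replicate also passing that limit; inconclusive = mean reaches 50% but only one of two replicates passes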;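 note: firefly luciferase signal divided by Alamar Blue viability fluorescence both relative to DMSO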
TWEAK Fn14 block: inhibitors of TWEAK-Fn14 interaction signaling; TWEAK-stimulated Fn14 reporter cells, luciferase luminescence, 8 h; inhibition, % at 10 µM; 360,000 tested, 2% active; AID 1159606; in the data active = inhibition above about 50%
TROY signal inh: inhibitors of TROY-dependent NF-kB signaling | 360,000 tested, 0.98% active | inhibition, % at 10 µM | Q293 LMP1-TROYcd NF-kB luciferase reporter, 4 h | AID 1347056;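 active = compounds whose plate-normalised and pattern-corrected inhibition of the luciferase reporter signal at the single screening dose is 50% or more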
Large screens that a line does not name were inactive.

C[C@]12CCC3C4(C=CC5(C=C4C(=O)C4CCCCC4)C[C@@H](O)CC[C@]35C)C1CC[C@@]2(O)CN1CCC(n2c(=O)[nH]c3ccccc32)CC1 (stereo not given in full)	none (no result: LGR2 inh, TWEAK Fn14 block, TROY signal inh)
C[C@@H]1CN([C@H](C)CO)C(=O)c2cc(NC(=O)NC3CCCCC3)ccc2O[C@@H](C)CCCCO[C@H]1CN(C)Cc1ccc(C(F)(F)F)cc1	PAX8 inh HTS 105 (no result: TWEAK Fn14 block, TROY signal inh)
C=C1C(=O)OC2C=C(CO)C3OC3C3OC3(C)CC(OC(=O)/C(=C/C)COC(C)=O)C12 (stereo not given)	PAX8 inh HTS 83, TWEAK Fn14 block 83
C[C@@H]1CN([C@H](C)CO)S(=O)(=O)c2ccc(-c3cccnc3)cc2O[C@H]1CN(C)C(=O)c1cccc(F)c1	none (no result: PAX8 inh HTS, TWEAK Fn14 block, TROY signal inh)
C=C(C(=O)c1ccccc1)C(C)CC(=O)c1ccccc1 (stereo not given)	PAX8 inh HTS 61.6, TWEAK Fn14 block 63.2 (no result: EWS-Fli block)
Cc1ccc(S(=O)(=O)N(C)C[C@H]2Oc3ccc(NC(=O)NC4CCCCC4)cc3CC(=O)N([C@@H](C)CO)C[C@H]2C)cc1	none (no result: TWEAK Fn14 block, TROY signal inh)
C[C@H](CO)N1C[C@H](C)[C@@H](CN(C)C(=O)Nc2ccc(F)cc2)Oc2ccc(NC(=O)Cn3cnnn3)cc2CC1=O	none (no result: TWEAK Fn14 block, TROY signal inh)
O=C(C[C@@H]1C[C@@H]2c3cc(NC(=O)Cc4ccncc4)ccc3O[C@@H]2[C@H](CO)O1)NCc1cccnc1	none (no result: TWEAK Fn14 block, TROY signal inh)
CC1CCCN(C2=NC(=O)/C(=C/c3cn(-c4ccccc4)nc3-c3cccc(S(=O)(=O)N(C)C)c3)S2)C1 (stereo not given)	none (no result: LGR2 inh, PAX8 inh HTS, EWS-Fli block)
COc1ccc(CCNc2ccc(S(N)(=O)=O)cn2)cc1	none
CCn1cnc2sc(C(=O)Nc3ccc4c(c3)OCO4)c(C)c2c1=O	TWEAK Fn14 block 57.4 (no result: LGR2 inh, PAX8 inh HTS, EWS-Fli block, TROY signal inh)
CN1c2ccccc2C(C)(C)[C@]12C=Cc1cc(O)ccc1O2	TWEAK Fn14 block 102 (no result: PAX8 inh HTS, EWS-Fli block)
O=C(Nc1ccccc1Cl)c1cc(S(=O)(=O)N2CCCC(C(=O)O)C2)ccc1F (stereo not given)	TWEAK Fn14 block 88.0 (no result: PAX8 inh HTS, EWS-Fli block)
COc1ccc(-c2csc(NC(=O)C3CCN(c4ncnc5sc(C)c(C)c45)CC3)n2)cc1OC	TWEAK Fn14 block 102.2, TROY signal inh 69.8
O=C(CCN1C(=O)c2ccccc2S1(=O)=O)Nc1ccc2c(c1)OCCO2	none (no result: PAX8 inh HTS)
COCCOC(=O)c1[nH]c2c(c1C)C(=O)CC(c1cc(OC)c(OC)c(OC)c1)C2 (stereo not given)	none
COc1ccc(/C=N/Nc2ncccc2[N+](=O)[O-])c(OC)c1	LGR2 inh 65.6, TWEAK Fn14 block 72.0, TROY signal inh 51.7
O=C1/C(=C/c2ccc([N+](=O)[O-])cc2)C=C(c2ccccc2)N1c1ccccc1	none (no result: LGR2 inh, PAX8 inh HTS, EWS-Fli block)
O=c1[nH]c2c(=O)[nH]cnc2nc1-c1ccccc1	none
CC(=O)c1ccc(NC(=O)/C(Cl)=C/c2ccccc2)cc1	TROY signal inh 71
Cc1ccc(C(=O)Nc2cnc3ccccc3c2)cc1	PAX8 inh HTS 90, TWEAK Fn14 block 105, TROY signal inh 87 (no result: LGR2 inh, EWS-Fli block)
O=C(c1cc(-c2cccs2)on1)N1CCN(C(c2ccccc2)c2ccccc2)CC1	PAX8 inh HTS 99.1 (no result: LGR2 inh, EWS-Fli block)
Cc1ccccc1-n1c(SCC(=O)c2c(N)n(C)c(=O)n(C)c2=O)nnc1-c1cccnc1	none
CC(=O)Nc1cc(-c2cccc(F)c2)cn2c(-c3ccc(F)cc3)cnc12	none
CO[C@H]1CN(C)C(=O)c2ccc(NC(=O)C3CC3)cc2OC[C@H](C)N(C(C)=O)C[C@@H]1C	none (no result: PAX8 inh HTS, EWS-Fli block, TWEAK Fn14 block, TROY signal inh)
C=CC(C)(C)c1c(O)c(CC=C(C)C)c(O)c2c(=O)c3ccc(O)c(O)c3oc12	TWEAK Fn14 block 76.5 (no result: LGR2 inh, PAX8 inh HTS, EWS-Fli block)
O=C(C[C@H]1C[C@H]2c3cc(NC(=O)c4cccnc4)ccc3O[C@H]2[C@H](CO)O1)NCCN1CCCCC1	none (no result: TWEAK Fn14 block, TROY signal inh)
O=C(C1CCCN(c2ncnc3c2nc2n3CCCCC2)C1)N1CCN(c2ccc(Cl)cc2)CC1 (stereo not given)	none (no result: EWS-Fli block)
Cc1noc(C)c1NC(=O)Nc1ccc2c(c1)C(=O)N([C@@H](C)CO)C[C@H](C)[C@H](CN(C)C(=O)NC(C)C)OCCCC[C@H](C)O2	none (no result: TWEAK Fn14 block, TROY signal inh)
Cn1nnnc1Sc1ncnc2scc(-c3ccc(Br)cc3)c12	LGR2 inh 100, PAX8 inh HTS 100, TWEAK Fn14 block 88, TROY signal inh 60
Cc1oc(-c2cc(F)ccc2F)nc1CN1CCC(C(=O)N2CCOCC2)CC1	none
N#Cc1ccc(Nc2nc(-c3ccc(O)cc3O)cs2)cc1C(F)(F)F	TWEAK Fn14 block 86, TROY signal inh 67 (no result: LGR2 inh, PAX8 inh HTS, EWS-Fli block)
CCCCOC(=O)c1[nH]c2c(c1C)C(=O)CC(c1cc(OC)c(OC)c(OC)c1)C2 (stereo not given)	TWEAK Fn14 block 73
Cc1cc(C)n2c(SC(C)C(=O)NC3(C#N)CCCCC3)nnc2n1 (stereo not given)	TWEAK Fn14 block 67
Cc1ccc(C(=O)CSc2cnc3ccccc3n2)cc1C	TWEAK Fn14 block 89, TROY signal inh 76
COc1cc(/C=N/NC(=O)C23CC4CC(CC(C4)C2)C3)cc(Br)c1O	PAX8 inh HTS 67
O=C1c2cc([N+](=O)[O-])cc3cc([N+](=O)[O-])cc(c23)C(=O)N1c1ccccn1	TWEAK Fn14 block 64
O=C(CCNS(=O)(=O)c1ccccc1)OCc1nnc(-c2ccccc2)o1	TROY signal inh 61
CCOC(=O)c1sc(/N=C/N(C)C)nc1C	PAX8 inh HTS 117
Cc1ccc(S(=O)(=O)Nc2ccc3c(c2)C(=O)N([C@@H](C)CO)C[C@@H](C)[C@H](CN(C)C(=O)Nc2ccc4c(c2)OCO4)O3)cc1	none (no result: TWEAK Fn14 block, TROY signal inh)
COc1ccc(S(=O)(=O)Nc2cccc3c2O[C@H](CN(C)Cc2ccc(C(=O)Nc4ccccc4N)cc2)[C@H](C)CN([C@H](C)CO)C3=O)cc1	none (no result: PAX8 inh HTS, TWEAK Fn14 block, TROY signal inh)
Cc1ccccc1OCC1Cc2c(nc(N)c(C#N)c2N)O1 (stereo not given)	TWEAK Fn14 block 58 (no result: LGR2 inh, PAX8 inh HTS, EWS-Fli block, TROY signal inh)
COc1ccc(-c2cc(=O)oc3c(C)c(OCC(=O)N(C)C)ccc23)cc1	none
COc1ccc(Cl)cc1NC(=O)CN(C)CC(=O)Nc1ccccc1N1CCOCC1	EWS-Fli block 62.1
CN(C)C(=O)c1cccc(-c2ccc3c(c2)[C@@H]2[C@@H](CCN2C(=O)C2CCC2)[C@H](CO)N3)c1	none (no result: PAX8 inh HTS, TWEAK Fn14 block, TROY signal inh)
COc1cccc(S(=O)(=O)N[C@H]2CC[C@H](CCn3cc(-c4ccccc4)nn3)O[C@@H]2CO)c1	none (no result: TWEAK Fn14 block, TROY signal inh)
C[C@H](CO)N1C[C@H](C)[C@@H](CN(C)Cc2ccc(Cl)c(Cl)c2)OCCCC[C@H](C)Oc2ccc(NS(=O)(=O)c3ccc(Cl)cc3)cc2C1=O	PAX8 inh HTS 100.9 (no result: TWEAK Fn14 block, TROY signal inh)
O=C(Nc1cc(C(F)(F)F)ccc1N1CCOCC1)C1=NN(c2ccccc2)C(=O)CC1	PAX8 inh HTS 80 (no result: EWS-Fli block)
COCc1ccc(O)c2ncccc12	TWEAK Fn14 block 79 (no result: LGR2 inh, PAX8 inh HTS, EWS-Fli block, TROY signal inh)
COc1ccccc1OCC(=O)NNC(=O)C1CCN(c2ncnc3sc(C)c(C)c23)CC1	none
CCC(=O)N1[C@H](CN(C(C)C)S(C)(=O)=O)[C@H](c2ccccc2)[C@@H]1CO	none (no result: TWEAK Fn14 block, TROY signal inh)
N=C1C(c2nc(-c3ccc(F)cc3)cs2)=C(O)CN1Cc1ccc(Cl)cc1	TWEAK Fn14 block 106 (no result: LGR2 inh, PAX8 inh HTS, EWS-Fli block)
C[C@H](CO)N1C[C@H](C)[C@@H](CN(C)C(=O)Cc2ccccc2)OCCCC[C@H](C)Oc2ccc(NC(=O)Nc3ccccc3)cc2C1=O	none (no result: TWEAK Fn14 block, TROY signal inh)
Cc1snc(S(=O)(=O)/C(C#N)=N/Nc2ccc(C(F)(F)F)cc2)c1C#N	TROY signal inh 52 (no result: LGR2 inh, PAX8 inh HTS, EWS-Fli block)
Cc1noc(C)c1NC(=O)Nc1cccc2c1O[C@@H](CN(C)CC1CC1)[C@H](C)CN([C@H](C)CO)C2=O	none (no result: PAX8 inh HTS, TWEAK Fn14 block, TROY signal inh)
COc1ccc(-c2cnc3c(NC(C)=O)cc(-c4cc(F)ccc4OC)cn23)cc1OC	EWS-Fli block 54
CCc1noc(C)c1C(=O)Nc1nc(-c2ccc(OC)c(OC)c2)cs1	none (no result: PAX8 inh HTS)
C/C(CC(=O)NCc1ccco1)=N\NC(=O)COc1ccc(C)cc1	PAX8 inh HTS 64.7
O=C1CC(N(CCc2ccccc2)C(=S)Nc2ccccc2)C(=O)N1c1ccc(Br)cc1 (stereo not given)	TWEAK Fn14 block 79
CC(=O)Nc1ccc(NS(=O)(=O)c2ccc(-c3cnc(C4CC4)o3)cc2)cc1	none (no result: EWS-Fli block)
Cc1cccc(N2CCN(C(=O)c3ccc(CS(=O)Cc4cccc(Cl)c4)o3)CC2)c1C (stereo not given)	none

Bioassay records: PubChem BioAssay, several laboratories
